Results published in PubChem BioAssay AID1347075 (National Center for Advancing Translational Sciences (NCATS), 2019).
The campaign covered roughly 400,000 compounds. About 5,500 (1.4%) were called active. About 9% were inconclusive and are not listed. Calls follow the shape of the dose curve; as a rule, active = well fitted cell-killing curve with a large enough effect; inconclusive = small, poorly fitted or top-dose-only effect, or effect the other way; inactive = flat fitted curve, though single readings scatter. For the sample, actives were picked, then their nearest neighbours and some compounds at random.

Assay: qHTS assay for MDR1-selective chemotherapeutics: Primary screen using the parental adenocarcinoma cell KB-3-1; also: nearly all actives have a fitted effect of over 60% in size
Settings: KB-3-1 viability, CellTiter-Glo ATP luminescence, 72 h; series mostly up to 46.1 µM; activity change, negative = cytotoxic: at the top concentration
How it was run: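 Screening of KB-3-1 cells (DMEM, 10% FBS, phenol-red free) ran from lowest to highest compound concentration; after 72 h at 37 °C viability was read luminescently and curves fitted.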
% is scaled to controls: 0 for no effect and ±100 for the full control effect; potency is read from the fitted curve at half-maximal effect.

Structure (SMILES) | activity change, negative = cytotoxic | Potency
CCn1cc(C(=O)NCc2ccccc2)c(=O)c2cc(S(=O)(=O)N3CCCCC3)ccc21 | 16.8% (inactive) | 
O=C(COC(=O)c1ccccc1OCCOc1ccccc1)Nc1cccc(Br)c1 | 0% (inactive) | 
CC(C)c1nnc(NC(=O)COC(=O)/C=C/c2ccc([N+](=O)[O-])cc2)s1 | -2.43% (inactive) | 
Cc1ccc(C)c(N2CCN(C(=O)CN3C(=O)COc4ccc(S(=O)(=O)N5CCCCCC5)cc43)CC2)c1 |  | inactive
CCc1ccc(Sc2cc(C(=O)NCCCOC(C)C)c3ccccc3n2)cc1 | -1.08% (inactive) | 
COc1cc(OC)cc(C(=O)NCCc2csc3nc(-c4ccccc4F)nn23)c1 | -3.67% (inactive) | 
N#Cc1ccc(C(=O)Nc2nc(-c3cccs3)c(C(=O)C(F)(F)F)s2)cc1 |  | 5.8 µM (active)
O=C(c1cnn2c1NC(=C1CC1)C=C2C(F)F)N1CCc2ccccc2C1 | 0% (inactive) | 
CC(C)c1ccc(Cn2c(COc3ccccc3)nc3ccccc32)cc1 | 2.83% (inactive) | 
COc1cc(Cl)ccc1Nc1ncc(C(=O)N2CCN(c3ccccc3OC)CC2)c2ccccc12 | -1.69% (inactive) | 
O=C(Nc1cc(S(=O)(=O)N2CCCCC2)ccc1Cl)C1COc2ccccc2O1 (centres undefined) | -5.56% (inactive) | 
C=CCn1c(SCc2c(C)noc2C)nc2sc3c(c2c1=O)CCC(C)C3 (centres undefined) |  | 4.11 µM (active)
CNc1cncc(-c2cccc(C(=O)N3CCOCC3)c2)n1 | 0% (inactive) | 
COc1ccccc1C(c1nnnn1C(C)(C)C)N1CCN(Cc2ccccc2)CC1 (centres undefined) | -8.17% (inactive) | 
O=C(NCC(c1ccco1)S(=O)(=O)c1cccs1)c1ccc(F)cc1 (centres undefined) | 8.37% (inactive) | 
CC(=O)c1cc(NC(=O)c2ccccc2)c(=O)oc1/C=C/N(C)C | 15.8% (inactive) | 
CCCc1ccc(OCCNC(=O)c2ccccc2Br)cc1 | 1.59% (inactive) | 
COc1cc(C(=O)Nc2ccc(-n3c(C)nc4ccccc4c3=O)cc2)cc(OC)c1OC | 3.15% (inactive) | 
CCCc1c(-c2ccccc2F)ncn1Cc1ccccc1OC |  | 20.6 µM (active)
CCOC(=O)c1cccc(NC(=O)CCOc2ccccc2)c1 | -5.85% (inactive) | 
COc1ccc(NC(=O)c2ccc3nc(CCc4ccccc4)oc3c2)c(OC)c1 | -1.55% (inactive) | 
CCOC(=O)c1cc2cc(C)ccc2[nH]1 | 10.9% (inactive) | 

Structure (SMILES) | activity change, negative = cytotoxic | Potency
COc1ccccc1NC(=O)c1cc(C2CC2)nc2c1c(C)nn2-c1ccc(C)cc1 | 4.13% (inactive) | 
COc1ccc(CC(=O)N2CC(=O)Nc3ccc(Br)cc3C2c2ccc(F)cc2)cc1OC (centres undefined) | -1.37% (inactive) | 
Cc1ccc2cccc(NC(=O)C(C)Oc3ccc(C)c(C)c3)c2n1 (centres undefined) | -2.07% (inactive) | 
COc1cc2[nH]c(=O)n(Cc3ccc(C(=O)NCc4ccc(C)cc4)cc3)c(=O)c2cc1OC | -3.55% (inactive) | 
O=C(Nc1ccc(-c2nc3ccccc3[nH]2)cc1)c1ccncc1 | -9.06% (inactive) | 
O=C(CCn1c(=O)c2ccccc2n(Cc2ccc(Cl)cc2)c1=O)NCc1ccc2c(c1)OCO2 | 0.984% (inactive) | 
COc1cc2[nH]c(C)c(CCN3CCN(c4ccccc4)CC3)c2cc1OC | 0% (inactive) | 
N#CC1=C(SCc2ccccc2)NC(=O)C(C#N)C12CCCC2 (centres undefined) |  | 11.6 µM (active)
O=C(NCc1ccccc1Cl)C1=Cc2cc(Br)ccc2OC1 | -0.821% (inactive) | 
O=C1C[C@H]2C=CCc3cccc(c32)CN1Cc1ccccc1 | -5.23% (inactive) | 
O=C(NCCC1=CCCCC1)c1ccc2c(c1)N(Cc1ccccc1F)C(=O)c1ccccc1S2(=O)=O | 4.55% (inactive) | 
CC(C)(C)c1ccc(S(=O)(=O)N2CCN(C(=O)c3cc(-c4ccc(Br)cc4)n[nH]3)CC2)cc1 | 1.19% (inactive) | 
O=c1cc(-c2ccccc2)[nH]c2cc(F)ccc12 |  | 1.64 µM (active)
CCc1ccc(NC(=O)c2cc(S(=O)(=O)NC3CCCCCC3)ccc2F)cc1 | -5.14% (inactive) | 
CN(Cc1cncn1C)c1ncnc2ccc(-c3ccc4c(c3)OCO4)cc12 | 20% (inactive) | 
O=C(O)COc1ccc(/C=N/O)cc1Br | 9.66% (inactive) | 
NS(=O)(=O)c1ccc(CNC(=O)c2cccc(S(=O)(=O)N3CCc4ccccc43)c2)cc1 | -2.94% (inactive) | 
C=CC(=O)OCCOCCOCCOCCOC(=O)C=C |  | 10.3 µM (active)
CCCCOc1ccc(C(=O)Nc2cccc(-c3nc4ccccc4o3)c2C)cc1 | 2.3% (inactive) | 
CCN(CC)S(=O)(=O)c1ccc(N2CCOCC2)c(NC(=O)c2ccc(=O)n(C)n2)c1 | 1.26% (inactive) | 
Cc1cccc(NS(=O)(=O)c2ccc(-c3cnc(C4CC4)o3)cc2)c1 |  | 1.46 µM (active)
COc1cccc(C(=O)NC2(C(F)(F)F)C(=O)Nc3c2c(=O)[nH]c(=O)n3-c2ccc(C)cc2)c1 (centres undefined) | 1.04% (inactive) | 

Structure (SMILES) | activity change, negative = cytotoxic | Potency
COCCNc1nc(-n2nc(C)cc2C)nc2sc3c(c12)CCCC3 |  | 11.6 µM (active)
O=C1OC(C(=O)Nc2cccc(Br)c2)Cc2ccccc21 (centres undefined) | -3.58% (inactive) | 
COc1ccccc1NC1=NC(c2ccc(Cl)cc2)N=C(N)N1 (centres undefined) |  | 3.66 µM (active)
CCOC(=O)c1c(-c2cccc(C)c2)csc1NC(=O)c1c(-c2ccccc2)noc1C |  | 5.17 µM (active)
Cc1ccc(C(=O)N2CCCC(c3ccccc3)=N2)cc1 | -8.58% (inactive) | 
Fc1ccc2[nH]c3c(N4CCN(Cc5ccc6c(c5)OCO6)CC4)ncnc3c2c1 |  | 18.4 µM (active)
COC(=O)c1ccc(S(=O)(=O)N2CCc3ccccc3C2)cc1 | 2.98% (inactive) | 
COc1ccc(NC(=O)C(c2ccccc2)N2Cc3ccccc3C2=O)cc1 (centres undefined) | 11.2% (inactive) | 
CCCn1nc(C(=O)Nc2ccc3nc(C)sc3c2)c2ccccc2c1=O | -0.715% (inactive) | 
CCc1ccccc1OCCSc1nc(-c2cccs2)nc2cc(=O)[nH]n12 | -16.6% (inactive) | 
Cc1ccc(Cl)cc1NC(=O)CSc1nccn1C | -6.62% (inactive) | 
CC(=O)Nc1cccc(-c2cc(NC(C)=O)c3ncc(-c4ccccc4)n3c2)c1 | -3.06% (inactive) | 
CCOc1ccc(CNC(=O)c2cccc(Nc3nc4ccccc4n4nnnc34)c2)cc1OC | -1.42% (inactive) | 
CCCOc1cccc(C(=O)Nc2cccc(NC(=O)c3ccc(C(C)(C)C)cc3)c2)c1 | 7.31% (inactive) | 
CCc1cc2c(N3CCN(c4nnc(CC)s4)CC3)ncnc2s1 |  | 9.2 µM (active)
COc1ccc(-c2cc(NC=O)c3ncc(-c4cc(OC)c(OC)c(OC)c4)n3c2)c(OC)c1 |  | 1.3 µM (active)
COc1ccc(CN2C(=O)C(NC(=O)c3cccc(C)c3)(C(F)(F)F)N=C2c2ccccc2)cc1 (centres undefined) | -5.67% (inactive) | 
COc1ccc(C2CC(=O)N(Cc3ccccc3C)c3c2c(C)nn3-c2nc(C)cc(C)n2)c(OC)c1 (centres undefined) | 3.03% (inactive) | 
[O-][n+]1ccc(OCc2ccccc2)cc1 | 3.6% (inactive) | 
COc1ccccc1CN1CCC(CNC(=O)c2cnn(-c3cccc(Cl)c3)c2C2CCN(C(=O)OC(C)(C)C)CC2)CC1 | -20.3% (inactive) | 
